20 compounds from PubChem BioAssay (Tox21) can be followed below.

Activity calls are given as the source filed them. Calls follow the shape of the dose curve; as a rule, active = well fitted curve in the direction sought with a large enough effect in the repeat runs; inconclusive = weak or mixed curves; inactive = flat fitted curve, though single readings scatter.
% is scaled to controls: 0 for no effect and ±100 for the full control effect.

The assay is described as follows: qHTS assay to test for compound auto fluorescence at 535 nm (green) in HEK293 cell free culture (AID 720682). The note with it: cell-free medium, green autofluorescence 485/535 nm, hits give high values; series mostly up to 91.3 µM. A digest of the protocol:
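Cell-free medium (DMEM, 10% FBS) receives compound or DMSO by pintool. Plate read directly at Ex 485/Em 535 nm. Signal converted to fluorescein equivalency.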
For `COc1nc(C)nc(NC(=O)NS(=O)(=O)c2ccccc2OCCCl)n1`, the result was inactive.

Consider `CCCCNC(=S)NCCCC`, for which the call was inactive.

For the compound `CC(C)(C)c1cccc(O)c1`, the outcome was inactive.

As for `O=C1CCC(C2CCCCC2)CC1`, the call was inactive.

For the compound `COC(=O)c1ccc2cc(C(=O)OC)ccc2c1`, the activity change was -0.0115% [at 18.6 µM] (inactive).

For `CCCc1c2oc(C(=O)O)cc(=O)c2cc2c(=O)cc(C(=O)O)n(CC)c12`, the result was inactive.

Take `CC(CNC1CCCCC1)OC(=O)c1ccccc1` (stereo not given): the activity change was 0.0004% [at 18.6 µM] (inactive).

Take `CC(C)OC(C)C`: the call was inactive.

For the compound `OCCN(CCO)c1ccccc1`, the call was inactive.

Regarding `O=C(C(Cl)Cl)N1CCOC12CCCCC2`, the compound was called inactive.

For `CCCCCCCCCC#N`, the result was inactive.

For `CCOC(=O)C(Br)c1ccccc1` (stereo not given), the compound was called inactive.

Turning to `C[C@@H](N)C(=O)O`, the call was inactive.

Take `O=C1N(c2ccccc2)c2ccccc2C1(Cc1ccncc1)Cc1ccncc1`: the outcome was inactive.

On to `Cc1ccsc1C(=CCCN1CCC[C@@H](C(=O)O)C1)c1sccc1C`, for which the compound was called inactive.

As for `C=CCc1cc(OC)c(O)c(C(=O)NCCO)c1`, the compound was called inactive.

`CCc1cc(Cl)c(OC)c(C(=O)NC[C@@H]2CCCN2CC)c1O`: the outcome was inactive.

As to `CCCCOc1cc(C(=O)NCCN(CC)CC)c2ccccc2n1`, the activity change was -0.0175% [at 18.6 µM] (inactive).

As for `CCC(=O)O[C@]1(C(=O)SCF)[C@H](C)C[C@H]2[C@@H]3C[C@H](F)C4=CC(=O)C=C[C@]4(C)[C@@]3(F)[C@@H](O)C[C@@]21C`, the activity change is 0.0558% [at 18.6 µM] (inactive).

`NNS(=O)(=O)c1ccc(Oc2ccc(S(=O)(=O)NN)cc2)cc1`: the result was inactive.
